Source: PubChem (National Center for Advancing Translational Sciences (NCATS))
Most compounds without a hit are left out; they make up all but 22% or so of the library.
Cycloheximide cs: counter-screen for Shiga toxin inhibitors: cycloheximide protein synthesis inhibition; max response, %; 300,000 compounds, 12% hits; cell reporter, cycloheximide protein synthesis inhibition counterscreen; in the data active = max response mostly above about 13%, no sharp cut-off; inactive = mostly below about 14%; note: read at 38.3 µM for the half of the compounds with a filed dose
LmPK inhibitor: blocks Leishmania mexicana pyruvate kinase activity; purified LmPK, Kinase-Glo ATP luminescence, 1 h; 290,000 compounds, 0.37% hits; Q27686; Potency, µM (highest dose often 57.5 µM), hits mostly inhibitors
Target sequence (Q27686 whole entry, looked up): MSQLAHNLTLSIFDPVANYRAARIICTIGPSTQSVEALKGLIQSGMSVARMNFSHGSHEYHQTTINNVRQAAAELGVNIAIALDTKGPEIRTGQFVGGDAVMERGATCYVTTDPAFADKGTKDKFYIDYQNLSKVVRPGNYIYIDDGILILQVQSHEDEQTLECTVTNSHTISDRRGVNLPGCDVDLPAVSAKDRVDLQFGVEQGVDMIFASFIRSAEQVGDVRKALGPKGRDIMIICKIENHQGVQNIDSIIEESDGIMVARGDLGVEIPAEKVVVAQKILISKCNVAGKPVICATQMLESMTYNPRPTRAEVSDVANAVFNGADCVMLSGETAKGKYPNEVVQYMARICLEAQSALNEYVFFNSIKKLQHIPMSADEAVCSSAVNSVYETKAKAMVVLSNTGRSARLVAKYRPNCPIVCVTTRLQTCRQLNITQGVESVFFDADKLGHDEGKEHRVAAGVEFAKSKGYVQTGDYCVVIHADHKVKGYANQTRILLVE
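Pyruvate kinase activity monitored as ATP production (luciferase luminescence). Conditions: 0.1 nM enzyme, 0.5 mM PEP, 0.1 mM ADP, 1 h, RT; normalized against uninhibited and no-enzyme wells.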
Pf growth 96h: P. falciparum growth inhibition at 96 hours; Potency, µM (series often up to 28.7 µM), actives largely listed as inhibitors; P. falciparum luciferase reporter growth, 96 h; AID 504834; 320,000 compounds, 6.9% hits
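Cell-based qHTS: luciferase-tagged P. falciparum in erythrocytes (2% hematocrit, 0.05% parasitemia final) incubated with compounds for 96 hours, 37 C, 5% CO2; luciferase detection reagent then added and luminescence measured.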
Pf growth 48h: inhibits P. falciparum growth in the first generation, 48 h. Potency, µM (titrated, usually from 28.7 µM), hits mostly inhibitors. AID 504832. P. falciparum luciferase growth in erythrocytes, 48 h. 310,000 compounds, 5.9% hits
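Luminescence readout; reporter = integrated firefly luciferase in P. falciparum. RBC culture at 2% hematocrit, 0.1% parasitemia final, 37 C/5% CO2; decreased signal taken as growth inhibition.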
Shiga toxin inh: Shiga toxin inhibition; Vero cells, Shiga toxin protein synthesis inhibition reporter; inhibition, % at 38.7 µM; 290,000 compounds, 9.2% hits; in the data active = inhibition mostly above about 28%, no sharp cut-off; inactive = mostly below about 43%
Large screens that a line does not name were inactive. Unless noted, calls come from the whole dose curve; as a rule, active = well fitted inhibition curve with a large enough effect; inconclusive = small, poorly fitted or top-dose-only effect, or another doubt; inactive = no such curve, though single readings can be large or run the other way.

O=C(O)c1ccccc1-c1ccccc1C(=O)Nc1ccc2c(c1)CCC2	Pf growth 96h inconclusive (no result: Shiga toxin inh)
COc1ccc(C)cc1NC(=O)c1ccc([N+](=O)[O-])cc1[N+](=O)[O-]	Pf growth 96h inconclusive
COc1ccc(CCNC(=O)CN(c2ccccc2OC)S(=O)(=O)c2ccc(C)cc2)cc1	Pf growth 48h 4.1µM
C/C(=N\Nc1ccc(C(=O)O)cc1)c1ccc(S(=O)(=O)NCc2ccco2)cc1	Cycloheximide cs 45, Shiga toxin inh 77
CN(Cc1ccccc1)C(=O)CC(=O)N(C)Cc1ccccc1	Cycloheximide cs 27, Shiga toxin inh 52
O=C(NCC(=O)N1CCN(c2ccccc2)CC1)c1ccc(Br)o1	Pf growth 96h inconclusive
Cc1c(OC(C)C(=O)NCc2ccncc2)ccc2c3c(c(=O)oc12)CCCC3 (stereo not given)	Pf growth 96h 9.3µM, Pf growth 48h inconclusive
CC1=NN(C(=O)Cn2nc([N+](=O)[O-])c(Br)c2C)C(O)(C(F)(F)F)C1 (stereo not given)	none
O=C(CNc1ccc(Br)cc1)NC(=O)NC1CCCCC1	none (no result: Cycloheximide cs, LmPK inhibitor, Shiga toxin inh)
Cc1ccccc1-c1cc2nc(C)c(C)c(=O)n2[nH]1	Cycloheximide cs 23.3, Pf growth 48h 7.38µM, Shiga toxin inh 35.6
Cc1cc(C)c(OCCNCc2ccccc2)c(C)c1	none (no result: Shiga toxin inh)
CC(C)(C)NNC(=S)Nc1cccc(F)c1	Pf growth 96h 8.3µM, Pf growth 48h 10µM
O=C(CN1CCOCCOCCOCCOCC1)Nc1ccccc1	Cycloheximide cs 26, Shiga toxin inh 48
O=C(NC(C(=O)N/N=C/c1ccccn1)c1n[nH]c(=O)c2ccccc12)c1ccccc1 (stereo not given)	Pf growth 96h inconclusive
CC1c2cc3c(cc2CCN1S(=O)(=O)c1ccccc1)OCCCO3 (stereo not given)	none
CCS(=O)(=O)n1nc(-c2ccc(Cl)cc2)nc1SCc1ccccc1	Cycloheximide cs 19, Shiga toxin inh 60
COc1ccc2oc(=N)c(C(=O)Nc3ccc(F)cc3)cc2c1	Pf growth 96h inconclusive
O=C(Nc1ccc(C(=O)Oc2ccccc2)c(O)c1)c1ccco1	Cycloheximide cs 55, Shiga toxin inh 131 (no result: Pf growth 96h)
O=C(NNC(=O)c1cccs1)c1ccncc1	none
COc1ccc(OC)c(N(CC(=O)NCCc2ccc(OC)c(OC)c2)S(=O)(=O)c2ccccc2)c1	Pf growth 48h inconclusive
CCc1cccc(CC)c1NC(=S)NCc1nc2ccccc2[nH]1	none
Cc1cccc(COCC(Cc2ccccc2)N2CCN(C(=O)c3cc(Cl)cc(Cl)c3)CCC2=O)c1 (stereo not given)	Pf growth 96h 14.7µM, Pf growth 48h inconclusive
CSc1ccc(/C=C/C(=O)c2ccc(NC(=O)Cc3ccccc3)cc2)cc1	Pf growth 96h inconclusive
N=c1oc2cc(O)ccc2cc1C(=O)Nc1ccccn1	Cycloheximide cs 14, Shiga toxin inh 52
COc1ccc(CNC(=O)CNC(=O)c2c(C)nn(C)c2Cl)cc1	none
COC(=O)C1=C(c2ccc(OC(F)(F)F)cc2)C[C@@H]2CC[C@H]1N2C(=O)NCCOc1ccccc1	Pf growth 96h 4.7µM, Pf growth 48h 12µM (no result: Cycloheximide cs, LmPK inhibitor, Shiga toxin inh)
COc1ccc(NC(=O)COC(=O)CCNS(=O)(=O)c2ccccc2)cc1OC	none
O=C(NN=C1CCCCCC1)c1ccc(Br)o1	Cycloheximide cs 48, Shiga toxin inh 87
O=C(NC1CCN(Cc2ccccc2)CC1)c1ccccc1OCc1ccccc1	Pf growth 96h 9.3µM, Pf growth 48h inconclusive
COC(=O)CN1CCN(C(=O)c2ccc(F)cc2)c2ccccc2C1	Pf growth 96h inconclusive
CCOC(=O)c1ccc(/[N+]([O-])=C/c2ccccc2)cc1	none (no result: Cycloheximide cs, LmPK inhibitor, Shiga toxin inh)
Cn1c(COc2ccccc2)nnc1SCCC(=O)Nc1ccccc1	none
O=C(CN1CCCC1)Nc1ccc(NC(=O)Nc2ccccc2)cc1	Cycloheximide cs 39, Shiga toxin inh 54 (no result: Pf growth 96h)
NC(=O)Cc1ccc(C(=O)c2ccc(F)cc2)s1	Cycloheximide cs 25
CCCCOC(=O)c1ccc(NC(=O)c2ccccc2OC)cc1	Pf growth 96h inconclusive, Shiga toxin inh 29
CC(C)COc1ccc(C(=O)NCc2ccco2)cc1	Cycloheximide cs 14, Pf growth 48h 12µM, Shiga toxin inh 36 (no result: Pf growth 96h)
COc1ccc(-c2cc(C)no2)cc1S(=O)(=O)N1CCOc2ccccc21	Pf growth 48h inconclusive
COc1ccccc1OCc1nnc(SCC(=O)NCc2ccco2)n1-c1ccccc1	Cycloheximide cs 12
O=C(NNC(=O)c1cccs1)c1ccc(Cl)cc1	Cycloheximide cs 19, Pf growth 96h inconclusive
CC(CCc1ccccc1)NC(=O)C(=O)Nc1ccccc1 (stereo not given)	Cycloheximide cs 56, Shiga toxin inh 100
COC(=O)C1=C(c2ccc(Cl)c(C(F)(F)F)c2)C[C@@H]2CC[C@H]1N2C(=O)NCc1ccco1	Pf growth 96h 8.3µM, Pf growth 48h inconclusive (no result: Cycloheximide cs, LmPK inhibitor, Shiga toxin inh)
Cc1cc(C)c(-n2c(SCc3nc4ccccc4s3)n[nH]c2=O)c(C)c1	Pf growth 48h inconclusive
O=C(/C(=C(\[O-])c1ccccc1)[n+]1ccc2ccccc2c1)c1ccccc1	Cycloheximide cs 25.8, Pf growth 96h 13.1µM, Pf growth 48h inconclusive, Shiga toxin inh active
COc1ccc(-n2c(=S)[nH]c3cc(C(=O)NCc4ccccc4)ccc3c2=O)c(OC)c1	none
Cc1cc(NC(=O)C(C)C)ncc1NC(=O)c1cccc(F)c1	Pf growth 96h inconclusive
CCNS(=O)(=O)c1ccc(CCC(=O)Nc2ccc3c(c2)OCCO3)cc1	Pf growth 96h inconclusive, Pf growth 48h 9.3µM (no result: Shiga toxin inh)
O=C(NNC(=S)NC(=O)c1cccs1)c1ccc(O)cc1	Pf growth 96h inconclusive, Shiga toxin inh 28
COc1ccc2[nH]c3c(NCCC4=CCCCC4)ncnc3c2c1	Cycloheximide cs 33, Pf growth 96h 3.7µM, Shiga toxin inh 125
CC(=O)c1cccc(NC(=O)c2ccccc2N(C)S(=O)(=O)c2ccc(C)cc2)c1	Pf growth 96h 13µM, Pf growth 48h inconclusive
O=C(NCCc1ccccn1)C1CCN(S(=O)(=O)c2ccc3ccccc3c2)CC1	none
CN(c1ccccc1C(=O)Nc1cccc(Br)c1)S(=O)(=O)c1ccccc1	none
CCn1cc(C(=O)N[C@@H](CCSC)C(=O)NC(C)(C)CO)c(=O)c2cc3c(cc21)OCO3	Pf growth 96h 1.5µM, Pf growth 48h 1.9µM
N#CC1(NC(=O)CSc2nc3ccc([N+](=O)[O-])cc3s2)CCCCC1	Pf growth 96h inconclusive, Pf growth 48h 5.22µM (no result: Cycloheximide cs, LmPK inhibitor, Shiga toxin inh)
